HT1080-NT tox = qHTS for induction of synthetic lethality in tumor cells producing 2HG: qHTS for the HT-1080-NT fibrosarcoma cell line. actives 1.6% (n = 360,000). Potency, µM (series often up to 46.1 µM), inactives show at the top dose activity, negative = less viability, hits mostly cytotoxic. HT-1080-NT fibrosarcoma viability, CellTiter-Glo ATP luminescence, 48 h. AID 686970, 2013;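 also: NT is the 2HG producing partner of a matched IDH1 knockdown line; 0% = DMSO-treated cells and -100% = media-only wells without cells; nearly all actives have a fitted effect of over 55% in size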
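Compounds were tested in concentration-response format on HT-1080-NT cells for 48 hours at 37 degrees C. Cell viability came from CellTiter-Glo luminescence; curves were classified by r2, response magnitude and activity.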
SW480 rereplic = A quantitative high throughput screen for small molecules that induce DNA re-replication in SW480 colon adenocarcinoma cells. actives 1.8% (n = 340,000). AID 624297, 2012. Potency, µM (series often up to 46.1 µM), for the others: top-dose re-replication activation, hits mostly activators. SW480 DNA re-replication, Hoechst DNA content imaging, 48 h; also: % of control where 0% means no effect; nearly all actives have a fitted effect of over 55% in size
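Image-based DNA-content assay: after two days of treatment, nuclei were labelled with the DNA dye Hoechst and imaged, and hits were compounds raising the count of nuclei showing high fluorescence intensity.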
KB-V1 cytotox = qHTS assay for MDR1-selective chemotherapeutics: Primary screen using the drug-selected MDR subline cells KB-V1; actives 3.4% (n = 400,000); Potency, µM (series often up to 46.1 µM), actives largely listed as cytotoxic; KB-V1 MDR cells viability, CellTiter-Glo, 72 h; also: % is scaled to controls: 0 for no effect and ±100 for the full control effect; nearly all actives have a fitted effect of over 60% in size
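Potencies derive from concentration-effect curves fitted to normalized luminescence (CellTiter-Glo) of KB-V1 cells treated for 72 h at 37 degrees C in phenol-red-free DMEM containing 10% FBS.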
KB-3-1 cytotox = qHTS assay for MDR1-selective chemotherapeutics: Primary screen using the parental adenocarcinoma cell KB-3-1. KB-3-1 viability, CellTiter-Glo ATP luminescence, 72 h. Potency, µM (highest dose often 46.1 µM), hits mostly cytotoxic. actives 1.4% (n = 400,000); also: % is scaled to controls: 0 for no effect and ±100 for the full control effect; nearly all actives have a fitted effect of over 60% in size
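Cytotoxicity measured as CellTiter-Glo luminescence after 72 h at 37 C. Compound titrations were pinned onto drug-naive KB-3-1 parental adenocarcinoma cells grown in DMEM with 10% FBS, and normalized data fitted to concentration-response curves.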
HT1080 IDH1KD tx = qHTS for induction of synthetic lethality in tumor cells producing 2HG: qHTS for the HT-1080-IDH1KD cell line. HT-1080 IDH1 knockdown viability, ATP luminescence, 48 h. Potency, µM (highest dose often 46.1 µM), for inactives: at the top dose activity, negative = toxicity, usual class: cytotoxic. actives 2% (n = 360,000). AID 686971, 2013;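 also: 0% = DMSO wells and -100% = cell-free medium wells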
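Luminescent ATP read-out (CellTiter-Glo, 10 min at room temperature) after 48 h compound exposure at 37 °C gave viability of IDH1-knockdown HT-1080 cells. Activity was normalised to DMSO and cell-free wells, then fitted as concentration-response curves.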
MCF10A rerep = A quantitative high throughput screen for small molecules that induce DNA re-replication in MCF 10a normal breast cells; MCF 10A DNA re-replication, Hoechst nuclear intensity, 48 h; Potency, µM (series often up to 46.1 µM), for inactives: at the top dose activity, positive = re-replication, actives largely listed as activators; actives 2.9% (n = 350,000); AID 624296, 2012; also: % of control where 0% means no effect; nearly all actives have a fitted effect of over 50% in size
The depositor's hits bear a star; i = inactive; ? = inconclusive; . = not tested or not shown; [ ] = another dose, or the depositor's remark. Shown are actives, neighbours in structure and some others; about 8% of the full set was active somewhere. Calls follow the shape of the dose curve; as a rule, active = well fitted curve in the direction sought with a large enough effect; inconclusive = small, poorly fitted or top-dose-only effect, or another doubt; inactive = no such curve, though single readings can be large; an effect the other way counts as inactive or inconclusive. Potency is read from the fitted curve at half-maximal effect.

SMILES | HT1080-NT tox | SW480 rereplic | KB-V1 cytotox | KB-3-1 cytotox | HT1080 IDH1KD tx | MCF10A rerep
O=C(/C=C/c1ccccc1)Nc1ccc(Br)cn1 | 6.51µM* | 5.8µM* | i | 5.17µM* | 5.17µM* | 2.06µM*
CCSC1=C(C#N)C(c2ccccc2OC)CC(=O)N1 (stereo not given) | -3.7% | -4.7% | i | i | -2.4% | 2.1%
Cc1ccc(N2CC(C(=O)Nc3ccccc3C(=O)NC3CCCCC3)CC2=O)cc1 (stereo not given) | 5.7% | -0.1% | 3.66µM* | i | -0.4% | 9.6%
COC(=O)/C=C1/SC(=Nc2ccc(Cl)c(Cl)c2)NC1=O | 9.9% | -4.4% | i | i | 4.9% | 25.9µM*
Cc1cccc(OCCNC(=O)c2ccc(Cl)c(S(=O)(=O)NCc3cccnc3)c2)c1 | ? | ? | ? | 1.46µM* | ? | 5.8µM*
CCN1C/C(=N\S(=O)(=O)/N=C2\CN(CC)C(=O)N2CC)N(CC)C1=O | -1.0% | 3.0% | i | i | 0.6% | 2.0%
COc1cc2c(cc1OC)C(C)N(CCc1ccc(Cl)cc1)CC2 (stereo not given) | 11.6µM* | -96.9% | ? | i | ? | ?
O=C(CC1SC(=Nc2ccccc2)N(Cc2ccccn2)C1=O)Nc1ccc(Br)cc1 (stereo not given) | -4.4% | 16.4µM* | ? | i | -19.3% | 23.1µM*
O=S(=O)(c1ccc(F)cc1)n1ccc(-c2cccc(OCc3c(F)cccc3Cl)c2)n1 | -5.9% | -0.1% | 20.6µM* | ? | -8.3% | 2.3%
CN(C)S(=O)(=O)c1ccc(Cl)c(NC(=O)CN2CCCCCC2)c1 | 4.3% | -0.9% | ? | i | 3.2% | -10.3%
Cc1nn(-c2ccccc2)c(Cl)c1/C=N/NC(=O)c1ccco1 | -0.4% | -0.7% | i | ? | -5.7% | 10.9%
Cc1cccc(C)c1NC(=O)CN(C)C(=O)c1ccc2c(=O)n3c(nc2c1)CCC3 | -5.2% | -5.6% | i | i | -3.2% | 15.3%
COCCn1c(-c2ccc(SC)cc2)nc2c1c(=O)[nH]c(=O)n2CC(C)C | 1.0% | -5.5% | ? | i | -12.3% | 12.9%
CCOC(=O)C1=C(C)Nc2nnnn2C1c1ccccc1Cl (stereo not given) | -2.4% | -3.8% | i | i | -14.9% | -1.6%
CCOc1ccc(S(=O)(=O)N2CCN(C(=O)c3cc4c(s3)CCCC4)CC2)cc1 | -2.9% | 8.0% | 3.26µM* | 11.6µM* | -1.5% | 10.0%
COc1cc(-c2ccc3ncnc(NCc4ccc(C)o4)c3c2)cc(OC)c1OC | . | . | i | ? | . | .
COc1cc(C2c3cc4c(cc3C(O[C@@H]3OC5COC(c6cccs6)OC5C(O)C3O)C3COC(=O)C23)OCO4)cc(OC)c1O (stereo not given in full) | . | 14.5% | . | . | . | ?
O=C(NCCCN1CCN(c2ccccc2F)CC1)c1ccc2nc(N3CCCCC3)sc2c1 | . | . | i | i | . | .
COC(=O)c1ccc(COC(=O)c2ccc(N(C)C)cc2)cc1 | 4.7% | ? | i | i | 22.7%[9.24 µM] | 8.2µM*
O=C(NCC(c1cccs1)N1CCOCC1)c1ccc(Cl)s1 (stereo not given) | . | -5.0% | 16.4µM* | ? | . | ?
CCCc1nccn1S(=O)(=O)c1cc(OC)ccc1OC | -1.4% | -0.9% | i | i | -7.3% | 3.0%
COc1cc(OC)cc(C2=Cc3ccccc3C(CC(C)=O)N2c2ccc(-c3cncnc3)cc2)c1 (stereo not given) | 19.3% | . | ? | 23.1µM* | 2.8% | .
O=C(NCCN1CCN(c2ccccc2F)CC1)c1cccn2c(=O)c3ccccc3nc12 | 7.9% | 12.1% | ? | i | 6.2% | 5.17µM*
COc1cccc(-n2c(SCC(=O)NCCC3=CCCCC3)nc3n[nH]c(C)c3c2=N)c1 | -14.5% | 12.1% | 13µM* | i | -24.3% | ?
Cc1cccc(N2CCN(C(=S)NCCc3ccccc3)CC2)c1C | 11.3% | -19.9% | ? | i | 13.7% | 36.9%
SMILES | HT1080-NT tox | SW480 rereplic | KB-V1 cytotox | KB-3-1 cytotox | HT1080 IDH1KD tx | MCF10A rerep
O=C(NC(c1ccco1)c1cc(Cl)c2cccnc2c1O)c1ccc(Cl)cc1 (stereo not given) | . | . | i | i | . | .
CCC(CO)Oc1cc(NCc2ccc(C)c(C)c2)c2ncn(C(C)C)c2c1 (stereo not given) | ? | 5.17µM* | i | ? | -16.2% | 14.6µM*
CN1CCN(C(c2ccc(Cl)cc2)c2cc(Cl)c3cccnc3c2O)CC1 (stereo not given) | ? | 11.0% | ? | ? | 23.1µM* | ?
CCCc1nnc(NC(=O)Cc2coc3cc(C)cc(C)c23)s1 | . | . | i | i | . | .
Cc1ccccc1OCC(=O)OCc1cc(=O)n2nc(C3CCCCC3)sc2n1 | . | . | i | i | . | .
COc1ccc(/C=C2/N=C(SCC(=O)Nc3cc(C)on3)N(c3ccccc3)C2=O)cc1 | 2.4% | 1.9% | i | i | -8.3% | 20.6µM*
CCOc1cc(CNC(=O)NC2COc3ccc(OC)cc3C2)cc(OCC)c1OCC (stereo not given) | . | . | i | i | . | .
Cc1noc(C)c1COC(=O)c1ccc(N(C)C)cc1 | 16.3% | -10.0% | 4.11µM* | ? | 3.1% | -0.2%
Cc1cc(NC(=O)CSc2nc(-c3cccs3)cc(C(F)(F)F)n2)no1 | 0.794µM* | 2.2% | 1.03µM* | 1.64µM* | 0.501µM* | -5.6%
OC1(c2ccc(Br)cc2)CCNCC1 | 22.4µM* | -8.3% | i | i | ? | -1.4%
CN(C)c1ccc(C=NNC(=O)c2cccc3ccccc23)c(Cl)c1 | ? | 18.4µM* | 3.66µM* | 5.17µM* | ? | 18.3%
COc1ccc(NC(=O)CSc2nc(-c3ccccc3)nc3c2Cc2c(CO)cnc(C)c2O3)cc1Cl | . | . | i | i | . | .
C=CCc1cccc(/C=N/NC(=O)C(C)Nc2ccc(C)cc2)c1O (stereo not given) | -23.5% | 16.4µM* | 20.6µM* | ? | ? | ?
O=C(NCC1CCCO1)c1ccc([N+](=O)[O-])o1 (stereo not given) | ? | ? | ? | 20.6µM* | -28.3% | ?
Cc1ccc(S(=O)(=O)c2nc(S(C)(=O)=O)sc2N(C)Cc2ccccc2)cc1 | . | . | i | i | . | .
Cc1ccc([N+](=O)[O-])cc1S(=O)(=O)Nc1cccc(S(=O)(=O)Nc2ccccc2C(=O)O)c1 | 5.4% | -1.3% | . | . | 2.4% | 11.0%
CNc1ccc(C(=O)c2ccccc2C(=O)O)cc1[N+](=O)[O-] | 0.1% | 1.1% | i | i | -2.2% | -4.3%
Cc1cc(=O)[nH]c2nc(N)ccc12 | . | . | i | ? | . | .
